Screens from PubChem.
p53ts 39C tox: p53ts cell cytotoxicity, nonpermissive temperature; H1299-p53A138V viability at 39C, ATP luminescence, 24 h; Potency, µM (highest dose often 46.1 µM), most hits filed as cytotoxic; 1.5% of 130,000 active; AID 902; note: nearly all actives have a fitted effect of over 55% in size
HPGD inh: inhibitors of human 15-hydroxyprostaglandin dehydrogenase (HPGD); P15428; purified HPGD, NADH fluorescence kinetic, PGE2 substrate; Potency, µM, hits mostly inhibitors; 4.3% of 150,000 active; active = well fitted inhibition curve with a large enough effect, not every such curve was filed as active; inconclusive = small, poorly fitted or top-dose-only effect, or another doubt; inactive = no such curve, though single readings can be large or run the other way
Target sequence (P15428 whole entry, looked up): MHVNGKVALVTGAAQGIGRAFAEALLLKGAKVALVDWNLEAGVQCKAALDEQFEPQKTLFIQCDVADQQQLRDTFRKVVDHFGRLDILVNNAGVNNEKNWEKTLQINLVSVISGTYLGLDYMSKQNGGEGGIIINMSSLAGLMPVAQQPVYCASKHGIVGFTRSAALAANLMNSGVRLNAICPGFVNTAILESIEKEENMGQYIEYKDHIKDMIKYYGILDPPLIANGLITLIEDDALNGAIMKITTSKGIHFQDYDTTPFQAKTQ
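20 nM HPGD preincubated 15 min at room temperature with compound in 50 mM Tris-HCl pH 8, 0.01% Tween 20. Started with 1 mM NAD+ and 30 uM prostaglandin E2; NADH fluorescence (360/450 nm) read 5 times over 30-s intervals, last minus first.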
p53ts 32C kill: cytotoxicity in p53ts cells at permissive temperature; H1299-p53A138V at 32C, ATP luminescence viability, 24 h; 0.93% of 130,000 active; AID 924; Potency, µM (series often up to 46.1 µM), actives largely listed as cytotoxic; note: nearly all actives have a fitted effect of over 55% in size
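Viability by ATPlite luminescence after 24 h compound treatment (up to 46 uM) at the permissive 32C. Cells are H1299 carrying p53 A138V. Scale runs from DMSO basal to 100 uM tamoxifen as full kill; AC50 from Hill fits.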
12-hLO inh: inhibitors of human 12-lipoxygenase (ALOX12); P18054; purified 12-hLO, xylenol orange hydroperoxide absorbance; Potency, µM (doses to about 57.1 µM), hits mostly inhibitors; 0.12% of 150,000 active; AID 1452; note: nearly all actives have a fitted effect of over 55% in size
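Hydroperoxide formation by human 12-lipoxygenase from 40 uM arachidonic acid was followed colorimetrically via ferric-xylenol orange complex, using the 573/405 nm absorbance ratio. Enzyme concentration was 150 nM, with 30 min reaction at room temperature.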
Each line names hits and unclear results; the compound was inactive in the other large screens. A selection: hits, their analogues and other compounds. The true share with any hit is near 4.4%. Unless noted, calls come from the whole dose curve; as a rule, active = well fitted curve in the direction sought with a large enough effect; inconclusive = small, poorly fitted or top-dose-only effect, or another doubt; inactive = no such curve, though single readings can be large; an effect the other way counts as inactive or inconclusive.

CC(C)c1ccc(C(=O)NCCCN(C)C)cc1	HPGD inh 14.1µM (no result: p53ts 39C tox, p53ts 32C kill)
COc1ccc(-n2nc3ccc(NC(=O)c4ccc(C#N)cc4F)cc3n2)cc1Cl	none (no result: HPGD inh, 12-hLO inh)
Cc1ccc(CNC(=O)C(C)OC(=O)c2ccco2)cc1 (stereo unspecified)	none
Cc1ccc(C)c(NC(=O)CN2C(=O)c3cccnc3Oc3ccc(C)cc32)c1	none (no result: p53ts 39C tox, HPGD inh, 12-hLO inh)
O=C(NCc1ccco1)c1ccc(COc2ccc(Cl)cc2)cc1	none (no result: p53ts 39C tox, p53ts 32C kill)
CN1CCN(C(=O)c2ccc(C3SCC(=O)N3Cc3ccco3)cc2)CC1 (stereo unspecified)	HPGD inh 13µM
CC(=O)OC[C@@H]1O[C@H](C/C=N\O[C@@H](C)CN2CCCc3nc(C)c(C)cc32)C=C[C@@H]1OC(C)=O	none (no result: HPGD inh, 12-hLO inh)
COc1ccccc1-c1nc(-c2ccc(C)nc2OC)no1	p53ts 39C tox inconclusive, p53ts 32C kill inconclusive
COc1ccc(C)cc1NS(=O)(=O)c1cnc(N)nc1	p53ts 39C tox inconclusive (no result: HPGD inh, 12-hLO inh)
NC(=O)Cc1ccc(Nc2nnc(-c3ccccc3)c3ccccc23)cc1	none (no result: p53ts 39C tox, p53ts 32C kill)
Cc1ccc(Nc2ccc(NCc3ccccc3)nn2)cc1C	none (no result: p53ts 39C tox, p53ts 32C kill)
O=C(O)c1cnc(-c2ccccc2)nc1Sc1ccccc1	HPGD inh 14.1µM (no result: p53ts 39C tox, p53ts 32C kill)
Cn1cccc1C(=O)Nc1nc(-c2ccccn2)cs1	p53ts 39C tox inconclusive, HPGD inh 28.2µM
C[Si](C)(c1ccc(C(=O)O)cc1)c1ccc(C(=O)O)cc1	HPGD inh 0.199µM
CCc1ccc(C2=CC(c3cccc(OC)c3OC)n3c(nc4ccccc43)N2)cc1 (stereo unspecified)	p53ts 39C tox 15.8µM, p53ts 32C kill 10µM (no result: HPGD inh, 12-hLO inh)
COc1ccc(OC)c2c1C(=O)c1ccccc1C2=O	none (no result: p53ts 39C tox, p53ts 32C kill)
O=C(OCn1cncn1)c1ccc(Cl)cc1Cl	none
O=C(c1ccc(Cl)cc1Cl)N1CCC(c2nc3c(nnn3Cc3ccco3)c(=O)[nH]2)CC1	HPGD inh 20µM
CCc1nnc(SCC(=O)NC2CCCCC2)nc1CC	HPGD inh inconclusive
CCOc1ccc(C(=O)NCC(C)C)cc1	HPGD inh 18µM (no result: p53ts 39C tox, p53ts 32C kill)
Cc1ccc(N2C(=O)CSC23C(=O)N(CC(=O)Nc2ccc(C)cc2C)c2ccccc23)cc1 (stereo unspecified)	none (no result: HPGD inh, 12-hLO inh)
Cc1cccc(Nc2nc(-c3cccs3)cs2)n1	p53ts 32C kill inconclusive, 12-hLO inh 17.8µM
Cc1ccc(S(=O)(=O)c2nc(-c3cccs3)oc2SC(C)C)cc1	p53ts 39C tox inconclusive (no result: HPGD inh, 12-hLO inh)
O=C(CCc1nc(-c2ccccc2)no1)NCCc1ccccc1	none (no result: p53ts 39C tox, p53ts 32C kill)
S=c1[nH]nc(-c2cccnc2)n1C1CCCCC1	none (no result: p53ts 39C tox, p53ts 32C kill)
COc1cc(C#CC#CCN2CCCCC2)ccc1O	HPGD inh 14.1µM
Cc1ccc(C(=O)NCCSC(C)(C)C)cc1	none (no result: p53ts 39C tox, p53ts 32C kill)
O=C(O)c1cnc(-c2ccccc2)nc1Sc1cccc(Cl)c1	HPGD inh 22.4µM (no result: p53ts 39C tox, p53ts 32C kill)
NC(=S)NCCC[C@@H](N)C(=O)O	none (no result: HPGD inh)
Cc1cc(C)c(S(=O)(=O)/N=C2/C=C(Sc3ncn[nH]3)C(=O)c3ccccc32)cc1C	HPGD inh 0.89µM (no result: p53ts 39C tox, p53ts 32C kill)
CCOc1ccc(C(C)NC(=O)C2CCC2)cc1 (stereo unspecified)	HPGD inh 25.1µM (no result: p53ts 39C tox, p53ts 32C kill)
O=C(CSc1nc2cc(Cl)ccc2o1)N1CCOCC1	none
O=C(c1ccccc1)N1CCC(c2nc3c(nnn3Cc3ccco3)c(=O)[nH]2)CC1	HPGD inh 14.1µM (no result: p53ts 39C tox, p53ts 32C kill)
CCc1nnc(SCC(=O)NC2CCCC2)nc1CC	HPGD inh 16µM (no result: p53ts 39C tox, p53ts 32C kill)
COC(=O)c1ccc2c(=O)n(CCCCCC(=O)NCCc3ccc(Cl)cc3)c(=O)[nH]c2c1	none (no result: HPGD inh, 12-hLO inh)
O=C(O)c1cnc(-c2ccccc2)nc1Sc1ccc(Cl)cc1Cl	none (no result: p53ts 39C tox, p53ts 32C kill)
CC(C)CC(=O)NC(=S)Nc1ccc(NC(=O)c2ccco2)cc1	HPGD inh 14µM (no result: p53ts 39C tox, p53ts 32C kill)
CCN1CCN(C(=O)c2cc3c(=O)n4ccccc4nc3n2Cc2ccccc2)CC1	p53ts 39C tox 12.6µM, HPGD inh inconclusive, p53ts 32C kill 12.6µM
CCOC(=O)N1CCN(S(=O)(=O)N2CCCC(C(=O)NCc3cccc(OC)c3)C2)CC1 (stereo unspecified)	none (no result: HPGD inh, 12-hLO inh)
O=C(CN1CCN(C2CCCCC2)C(=O)C1=O)Nc1ccc(Cl)cc1	none (no result: HPGD inh, 12-hLO inh)
